Whole data set: some 39,000 sequences, median “fluorescence intensity (a.u.)” near 4,300, cut for the highest 2% near 39,000. Many of the other results were omitted from the sample, so the highest values are more common in it than they were.

The target of the test is T1, OsSMF1 (Oryza sativa, UniProt Q6ZLB0 1-436).
T1 sequence: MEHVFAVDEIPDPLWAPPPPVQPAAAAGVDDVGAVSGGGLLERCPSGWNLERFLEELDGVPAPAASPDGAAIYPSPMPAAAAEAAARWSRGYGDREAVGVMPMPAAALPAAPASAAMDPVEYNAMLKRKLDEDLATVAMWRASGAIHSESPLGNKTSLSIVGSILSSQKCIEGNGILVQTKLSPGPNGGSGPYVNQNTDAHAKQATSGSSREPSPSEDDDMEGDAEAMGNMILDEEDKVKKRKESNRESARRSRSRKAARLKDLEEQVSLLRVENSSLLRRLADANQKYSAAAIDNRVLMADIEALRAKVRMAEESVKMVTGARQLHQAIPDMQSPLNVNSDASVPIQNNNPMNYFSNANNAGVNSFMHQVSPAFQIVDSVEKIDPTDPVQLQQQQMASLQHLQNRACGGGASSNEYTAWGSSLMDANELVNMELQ
Kind of test: protein-binding microarray (RPBM); PBS, 2% BSA, 51.3 ng/ul salmon testes DNA, 50 uM zinc acetate, 200 nM TF, 25 C, 1 h; high values mean tight binding. The settings on record: protein: recombinant; tags: N-terminal polyhistidine and DsRed monomer fusion (pET32a); chain copies: 2; label: CyDye5-dUTP incorporated in the synthesized complementary strand; 3' TTTTT single-stranded linker to array surface; dsDNA, one strand shown. The essentials: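 Binding signal is reported as fluorescence intensity per feature (arbitrary units) from an Axon 4000B scanner. Incubation used 200 nM of each Ni–NTA-purified, N-terminally polyhistidine- and DsRed-fused transcription factor from E. coli BL21-CodonPlus on a double-stranded custom Agilent array for 1 h at 25 °C, with 50 µM zinc acetate in the buffer, followed by washing.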
In the case of “CTACTAATAAGGCGTGTTATTATTGGTCATCAATGGCGTCCGGAGTCACCTAGTGCAG”, the binding signal was 3300 fluorescence intensity (a.u.). Under “GCATGCATTGCCTCTTGCTCGCCTACGTGGTAATGAAAACCGGAGTCACCTAGTGCAG” stands 6560 fluorescence intensity (a.u.). Consider “CGCGCCGTCGTCCAGCCACCGTCACGCCGCGCGGGGCGCCCGGAGTCACCTAGTGCAG”, for which the binding signal was 3830 fluorescence intensity (a.u.). Under “GGCTCGCAGAAAGGCGGACGACAAGGGCTCAGCAGGGTCACGGAGTCACCTAGTGCAG” stands 39500 fluorescence intensity (a.u.); under “TGTGGTTGGTGTCGATTTGGAATGGGGTGAAATGGACTGGCGGAGTCACCTAGTGCAG”, 3260 fluorescence intensity (a.u.); under “GCCCTCCCTGTCATCCCCGTCACCCATCCTGCCTGCTTTTCGGAGTCACCTAGTGCAG”, 8530 fluorescence intensity (a.u.).

Regarding “TGACCTAATACATTCATGCTGACTAGCGTTTACGTGGCAACGGAGTCACCTAGTGCAG”, the binding signal was 14100 fluorescence intensity (a.u.). Under “GTATTGATGTTCTTACCATAAAAGTAACTCCATGAAAGAACGGAGTCACCTAGTGCAG” stands 41100 fluorescence intensity (a.u.); under “TTGCTGCAGTTCTCGTATGCTTCCTAGTACTATCTGCGTTCGGAGTCACCTAGTGCAG”, 3230 fluorescence intensity (a.u.).

On to “CAAGATGGGTCGGGTTGGGTGGGGTTACTCGCACTAGCACCGGAGTCACCTAGTGCAG”, for which the binding signal was 3160 fluorescence intensity (a.u.).

Regarding “TTATAACACAAAACACATATGAAGCGCACTCTACCACGCACGGAGTCACCTAGTGCAG”, the binding signal was 32200 fluorescence intensity (a.u.). To “TAAACACAATTCTCCCTAATTATTATTTCTGGATGATGAGCGGAGTCACCTAGTGCAG” belongs 41400 fluorescence intensity (a.u.); to “TCCCTGCGAAATTGTACACATCAACACAACATAAGGTCGACGGAGTCACCTAGTGCAG”, 3700 fluorescence intensity (a.u.). To “TCTTTTGGTGGTTTCAGAAGCGGTTTTATCCTACGTGACACGGAGTCACCTAGTGCAG” belongs 4530 fluorescence intensity (a.u.).

Take “TCGATCTGCACATGTGCACGCGCATGTGTCGTCGGCTTAGCGGAGTCACCTAGTGCAG”: the binding signal was 3230 fluorescence intensity (a.u.).

On to “GTGTGCCGCCGCCGCTGACTCCGGAGGGAGAGGACGAGCTCGGAGTCACCTAGTGCAG”, for which the binding signal was 3320 fluorescence intensity (a.u.). To “TTGCAGCATCACCTGGCGAGGCGTAGCTAGGAGATGCAGACGGAGTCACCTAGTGCAG” belongs 40100 fluorescence intensity (a.u.); to “ACGTCCACGAGTCCATGTCATGACACACCCCAAGTTGCTGCGGAGTCACCTAGTGCAG”, 5510 fluorescence intensity (a.u.); to “ACCAAACATTACCTAATGCAATCGAACTATCGAAGACATGCGGAGTCACCTAGTGCAG”, 3700 fluorescence intensity (a.u.). For the sequence “CCTACCACTGTTGAGTAACCACGTCTTTCGACGTATGCAGCGGAGTCACCTAGTGCAG”, the binding signal was 6930 fluorescence intensity (a.u.). Under “CGAACATAAGTTAGTGACGCATGCCTCAAAATGAAAAGGACGGAGTCACCTAGTGCAG” stands 41400 fluorescence intensity (a.u.); under “TCCTTTGGAACATAAAAGTGACGTAGGCATGCAAATTTGTCGGAGTCACCTAGTGCAG”, 13700 fluorescence intensity (a.u.); under “TGGTAAGGTTGAAAATGGCATCAAAGTGAACAGGCCCTCACGGAGTCACCTAGTGCAG”, 22200 fluorescence intensity (a.u.). To “AGCAGACTCCACGTCGTCACCAACTTCCTTCCTCCTGGTCCGGAGTCACCTAGTGCAG” belongs 11300 fluorescence intensity (a.u.).

For “GCTCCCTCGACGACCTCGTCAAGTCCCTCCGCGCCGACCCCGGAGTCACCTAGTGCAG”, the binding signal was 4170 fluorescence intensity (a.u.). Under “CAAGTGGGGACAGCGCCACGTGCGCGCTCGCTCTTCTCCACGGAGTCACCTAGTGCAG” stands 11500 fluorescence intensity (a.u.); under “ATCAGCTAAGGCCAATCGGTGGATTACACACATTGGGTTCCGGAGTCACCTAGTGCAG”, 47600 fluorescence intensity (a.u.). Under “ACCGGGTTCCACATGTCATACACACATTACGTCTTGGAGTCGGAGTCACCTAGTGCAG” stands 4450 fluorescence intensity (a.u.). To “GGTGCCCTAATAAGTACGGTGGTTGAACATTACACAATTCCGGAGTCACCTAGTGCAG” belongs 3770 fluorescence intensity (a.u.).

For the sequence “CCGGTCGGTACTAGTTCGGGGCGTGACACATGGTAGTTATCGGAGTCACCTAGTGCAG”, the binding signal was 4000 fluorescence intensity (a.u.).

Take “TTAGTGAACGGTGCAACGCGTCAAGGACGAGTCAACGCGCCGGAGTCACCTAGTGCAG”: the binding signal is 4850 fluorescence intensity (a.u.). As to “CCGGATGACATGATGACACCGCTACCCATTAAGTTTCGTCCGGAGTCACCTAGTGCAG”, the binding signal was 4050 fluorescence intensity (a.u.). Under “CGTGTTCGATTCCGCTGCTATCCACGTCGCTACGCGCCACCGGAGTCACCTAGTGCAG” stands 7020 fluorescence intensity (a.u.). Under “CATAATTAGCGGTTGATTACTGTAGCATCACTGTAACAAACGGAGTCACCTAGTGCAG” stands 3730 fluorescence intensity (a.u.); under “AGGTTGGTGATTCAGAGATGTCGAGACGTGTGTTCTTTTGCGGAGTCACCTAGTGCAG”, 4270 fluorescence intensity (a.u.). To “GAGAGTCGCCTTGTCAACATATGGCAGATGCAGCTGGTGCCGGAGTCACCTAGTGCAG” belongs 61100 fluorescence intensity (a.u.).

For “GAACATATCACATGCTCATATCAAAATTTATAATATTAAACGGAGTCACCTAGTGCAG”, the binding signal is 35200 fluorescence intensity (a.u.). As for “TTTGAAACCCCTCCTCCTCCTCCTTCCCCAACACACAATCCGGAGTCACCTAGTGCAG”, the binding signal was 3250 fluorescence intensity (a.u.).

As to “GTTTTGGTATTGGCTATAAAATGACATGGATGTTATTGGACGGAGTCACCTAGTGCAG”, the binding signal was 4760 fluorescence intensity (a.u.). Under “ACTATTGTTTGGTAGTAAAATTGATAATTAAATGACTATACGGAGTCACCTAGTGCAG” stands 40900 fluorescence intensity (a.u.); under “AAATGGCCTTGCACACCTTGTCATTGAAATTAAGAACAAACGGAGTCACCTAGTGCAG”, 6400 fluorescence intensity (a.u.); under “TAACATCATGTCTAGTTTGTTACCCTATCAAGACTAAAACCGGAGTCACCTAGTGCAG”, 42600 fluorescence intensity (a.u.).
